# Rows were chosen to be rich in hits. Some 7.5% of all compounds tested hit in one or more screens of this group.
# NPC1 prom act – activates the NPC1 promoter | Huh7 NPC1 promoter luciferase reporter, 24 h | Potency, µM (top dose mostly 9.22 µM), for the others: at the highest dose activation, most hits filed as activators | actives 2.4% (n = 320,000) | AID 485313; further: % of control where 0% means no effect; nearly all actives have a fitted effect of over 60% in size
#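 Quantitative HTS used a cell-based reporter: Huh7 cells stably bearing the NPC1 promoter upstream of luciferase were treated with compounds for 24 h, and promoter activation was read as luminescence.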
# SMN2 splice enh – enhancers of SMN2 splice variant expression; HEK293 SMN2-luciferase splicing reporter, luminescence, 30-36 h; Potency, µM (doses to about 46.1 µM), without a hit: at the highest dose activity change, positive = activation, hits mostly activators; actives 2.8% (n = 210,000); AID 1458; further: % of control where 0% means no effect; nearly all actives have a fitted effect of over 55% in size
#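 qHTS luciferase splicing reporter: luminescence rises when SMN2 exon 7 is included in transfected HEK293 cells. Compound exposure lasted 30-36 h at 37C, with 4.5 mM final sodium butyrate as control, followed by a ONE-Glo read.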
# FLuc modulator – counter-screen for miR-21 project: firefly luciferase inhibitors or activators. P08659. purified FLuc, Km substrates, luminescence inhibition. Potency, µM (series often up to 57.5 µM), without a hit: top-dose activity change, negative = inhibition, usual class: inhibitors. actives 6.9% (n = 360,000). AID 588342;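 further: plate controls were vehicle for no effect and reference inhibitor for full effect; nearly all actives have a fitted effect of over 55% in size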
# Target sequence (P08659 whole entry, looked up): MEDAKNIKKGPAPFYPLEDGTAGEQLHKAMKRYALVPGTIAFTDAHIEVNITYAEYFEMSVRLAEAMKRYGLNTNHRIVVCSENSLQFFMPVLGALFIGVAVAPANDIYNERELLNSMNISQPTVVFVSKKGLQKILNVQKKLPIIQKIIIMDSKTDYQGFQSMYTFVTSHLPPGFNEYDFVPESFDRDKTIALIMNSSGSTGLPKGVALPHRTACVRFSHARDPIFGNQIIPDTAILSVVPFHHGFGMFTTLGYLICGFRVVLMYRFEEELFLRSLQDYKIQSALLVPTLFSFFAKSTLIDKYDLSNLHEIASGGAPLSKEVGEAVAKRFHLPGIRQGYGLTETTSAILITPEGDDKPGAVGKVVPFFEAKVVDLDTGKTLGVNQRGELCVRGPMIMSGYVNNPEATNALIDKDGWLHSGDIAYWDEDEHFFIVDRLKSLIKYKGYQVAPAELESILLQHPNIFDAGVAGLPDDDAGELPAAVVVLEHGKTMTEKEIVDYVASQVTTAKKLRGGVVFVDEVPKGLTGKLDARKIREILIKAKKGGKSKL
#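 Purified P. pyralis luciferase (10nM final) with 10uM D-luciferin and 10uM ATP (Km levels) in 50mM Tris acetate pH 7.5, 10mM Mg acetate, 0.01% Tween-20, 0.05% BSA; qHTS 6-point titration, ~60 µM downward; luminescence read.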
# Luc counter – counter-screen: inhibitors of Kinase-Glo firefly luciferase; actives 0.28% (n = 200,000); Q27757; Potency, µM (titrated, usually from 38.3 µM), for inactives: top-dose activity change, negative = inhibition, hits mostly inhibitors; Kinase-Glo luciferase, ATP luminescence, 8 min; further: on the % scale 0 is the no-effect control and ±100 the full control effect; nearly all actives have a fitted effect of over 60% in size
#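 Compound is pinned into ATP-containing buffer (10 uM ATP, imidazole pH 7.2, 7 mM MgCl2). Kinase-Glo luciferase reagent is then added. Light output is recorded following an 8-min room-temperature incubation.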
# ELG1 genotoxic – genotoxicity induction in ELG1-luciferase HEK293T cells. HEK293T ELG1-luciferase reporter, luminescence, 16 h. Potency, µM (titrated, usually from 46 µM), for inactives: at the top dose activity change, positive = activation, usual class: activators. actives 1.3% (n = 330,000); further: % of control where 0% means no effect; nearly all actives have a fitted effect of over 60% in size
#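 Quantitative HTS format in 1536-well plates. HEK293T ELG1-luciferase reporter cells receive test compound and are incubated 16 hr at 37 °C, 5% CO2; ONE-Glo added, 30 min room temperature, then luminescence read.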
# Rab9 promoter act – activators of Rab9 promoter; Potency, µM (series often up to 9.22 µM), without a hit: at the highest dose activation, negative = inhibition, hits mostly activators; Huh7 Rab9 promoter-luciferase reporter, luminescence, 24 h; actives 2.8% (n = 320,000); AID 485297; further: % of control where 0% means no effect; nearly all actives have a fitted effect of over 60% in size
#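 Cell-based reporter: Huh7 stable for Rab9 promoter-driven luciferase, plated in reduced-serum medium with 10% FBS at 1500 cells/well, compound-treated 24 h at 37 °C, luminescence read after 10 min reagent.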
# * hit, by the source's call; ? = inconclusive; . = no result shown; [ ] = dose if it differs, or a comment. The call rests on the fitted dose curve; in most records, active means well fitted curve in the direction sought with a large enough effect; inconclusive means small, poorly fitted or top-dose-only effect, or another doubt; inactive means no such curve, though single readings can be large; an effect the other way counts as inactive or inconclusive. Potency means the concentration at half of the fitted maximal effect.
SMILES,NPC1 prom act,SMN2 splice enh,FLuc modulator,Luc counter,ELG1 genotoxic,Rab9 promoter act
CC1=NN(c2ccc(C)cc2)C(=O)/C1=C\C=C\c1ccccc1,0.5%,-37.5%,?,-7.5%,-7.7%,1.2%
COc1ccc(/C=N/Nc2nc(-c3cccnc3)nc3ccccc23)c(OC)c1,1.5%,.,2.39µM*,.,-9.6%,1.1%
COc1ccc(OC)c(NC(=O)CN2C(=O)C(C)N(c3ccc(C)cc3)C2=O)c1 (stereo not drawn),-0.2%,.,-0.2%,.,-2.3%,1.2%
O=C(CN1N=C(c2ccc(Cl)cc2)CCC1=O)NCc1ccc(F)cc1,.,.,-16.9%,.,.,.
COc1ccc(-c2csc(Nc3cc(C)ccn3)n2)cc1OC,?,.,10.7µM*,.,4.9%,?
COc1cc(NC(=O)c2cccs2)c(C(=O)OCC(=O)NC(=O)NC(C)(C)C)cc1OC,-1.7%,-14.3%,-5.3%,-0.2%,-4.9%,-4.7%
O=C(Nc1nc2ccc(S(=O)(=O)N3CCCC3)cc2s1)c1ccccn1,26.3%,-22.0%,?,2.3%,-7.5%,?
NS(=O)(=O)c1cccc(NC(=O)c2ccno2)c1,-1.0%,.,-2.0%,.,0.1%,1.2%
COc1cc2c(=O)n(Cc3ccccc3Cl)c(=O)n(CC(=O)Nc3ccc(C)c(C)c3)c2cc1OC,.,3.8%,2.0%,.,.,.
COC(=O)N/N=C(\C)c1ccc(C)c([N+](=O)[O-])c1,0.4%,?,?,-13.4%,7.3%,0.1%
O=C(NCc1ccccn1)c1cc(-c2ccccc2)nc2ccccc12,-2.5%,-5.0%,16.9µM*,-2.5%,-1.6%,1.2%
Cc1ccc(-c2noc(CCCc3ccccc3)n2)cc1,28.6%,5.4%,23.9µM*,-3.2%,13.7%,10.1%
FC(F)(F)c1cccc(Nc2c3c(nc4ccc(Cl)cc24)CCC3)c1,.,-71.6%,0.5%,.,.,.
O=C(Nc1scc(-c2ccccc2)c1C(=O)O)c1ccccc1F,21.2%,.,26.9µM*,.,6.4%,20.3%
Cc1c(C(=O)O)[nH]c2c1C(=O)CC(c1ccc(C(C)(C)C)cc1)C2 (stereo not drawn),?,.,9.53µM*,.,?,?
Cc1ccc(-c2nsc3c(N4CCC(C(N)=O)CC4)ncnc23)cc1,1.58µM*,-15.7%,1.51µM*,-2.0%,?,2.82µM*
COc1ccc(-c2cn3ccccc3n2)cc1OC,3.16µM*,17.8µM*,3.38µM*,11.2µM*,?,3.16µM*
Cc1ccc2c(c1)N(C(=O)CCC(=O)NC1CCCCCC1)CCO2,-5.2%,.,2.1%,.,0.0%,2.6%
O=C(Nc1ccccc1)C1COc2ccccc2O1 (stereo not drawn),25.4%,.,-14.8%,.,15.5%,9.9%
COc1ccc(NC(=O)Cn2c(=O)n(Cc3ccccc3)c(=O)c3oc4ccccc4c32)cc1Cl,.,.,2.39µM*,.,.,.
CCOC(=O)CSc1ncnc2c1cnn2-c1ccc(C)cc1,14.1%,24.6%,?,4.5%,?,15.5%
CCC(Sc1nc2cc(OC)c(OC)cc2c(=O)n1Cc1ccc(Cl)cc1)C(=O)NCCOC (stereo not drawn),.,.,0.8%,.,.,.
O=c1c(Br)c(N2CCCCC2)cnn1-c1ccccc1,3.55µM*,.,15.1µM*,-0.3%,?,2µM*
N#CCCn1c(SCC(=O)c2c[nH]c3ccccc23)nc2ccccc21,-1.6%,-21.3%,-1.5%,1.4%,-0.1%,9.7%
COC(=O)c1cc2sccc2n1CC(=O)Nc1ccc(OC)c(OC)c1,.,-5.8%,-7.5%,.,.,.
SMILES,NPC1 prom act,SMN2 splice enh,FLuc modulator,Luc counter,ELG1 genotoxic,Rab9 promoter act
Cc1ccc(CSc2nncn3c2cc2sccc23)cc1,.,.,-0.3%,.,.,.
O=C(CSc1cnc2ccccc2n1)c1ccc(F)cc1,3.16µM*,11.2µM*,4.78µM*,-15.8%,?,3.16µM*
Cc1oc(-c2ccc(Cl)cc2)cc1C(=O)O,?,.,10.7µM*,.,11.7%,?
O=C(NC1=NCCS1)c1ccc(Cl)cc1,1.58µM*,.,10.7µM*,.,10.3µM*,2µM*
Clc1ccc([C@H](Cn2ccnc2)OCc2c(Cl)cccc2Cl)c(Cl)c1,.,5.7%[20.6 µM],.,-2.5%[17.1 µM],.,.
CC1=C(C(=O)OC2CCCC(C)C2)C(c2ccccc2)NC(=O)N1 (stereo not drawn),-12.3%,.,1.4%,.,-3.5%,1µM*
